# Compounds with a hit are over-represented: about 10% of the library has one in this group of screens.
# RORg inh: ROR gamma (mouse) transcription inhibition | P51450 | Drosophila S2 Gal4-RORgamma UAS-luciferase reporter, 20 h | Potency, µM (titrated, usually from 53.6 µM), for the others: at the top dose activity change, negative = inhibition, usual class: inhibitors | actives 5.4% (n = 310,000) | AID 2551; further: on the % scale 0 is the no-effect control and ±100 the full control effect; nearly all actives have a fitted effect of over 60% in size
# Target sequence (P51450 whole entry, looked up, the tested form may be a part): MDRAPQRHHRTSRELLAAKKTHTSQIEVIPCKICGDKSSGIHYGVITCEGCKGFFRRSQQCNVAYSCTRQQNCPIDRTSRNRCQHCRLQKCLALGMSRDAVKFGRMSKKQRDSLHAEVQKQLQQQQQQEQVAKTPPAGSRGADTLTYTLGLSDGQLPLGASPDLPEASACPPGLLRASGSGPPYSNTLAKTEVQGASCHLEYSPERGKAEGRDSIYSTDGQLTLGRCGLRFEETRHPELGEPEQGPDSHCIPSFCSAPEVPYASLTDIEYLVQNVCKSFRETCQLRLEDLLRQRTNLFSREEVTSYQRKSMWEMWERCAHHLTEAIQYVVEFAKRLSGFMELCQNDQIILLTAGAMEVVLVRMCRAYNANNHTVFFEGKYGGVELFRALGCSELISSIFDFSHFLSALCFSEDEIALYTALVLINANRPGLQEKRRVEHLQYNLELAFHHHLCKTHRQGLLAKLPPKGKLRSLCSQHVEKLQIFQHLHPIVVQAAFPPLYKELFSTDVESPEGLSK
#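 ROR gamma transcriptional activity was tracked as Gal4-UAS luciferase output in stably transfected Drosophila Schneider cells, with compound added 1 hr before 700 uM copper sulfate induction and a 20 hr ambient-temperature incubation.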
# KB-V1 cytotox: KB-V1 MDR subline cytotoxicity; AID 1347076; actives 3.4% (n = 400,000); KB-V1 MDR cells viability, CellTiter-Glo, 72 h; Potency, µM (series often up to 46.1 µM), usual class: cytotoxic; further: on the % scale 0 is the no-effect control and ±100 the full control effect; nearly all actives have a fitted effect of over 60% in size
#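 Following 72 h at 37 degrees C with compound, KB-V1 cell viability was read by CellTiter-Glo luminescence, medium being phenol-red-free DMEM plus 10% FBS; concentration-response parameters came from normalized, curve-fitted qHTS data.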
# SW480 rereplic: inducers of DNA re-replication in SW480 colon cancer cells; SW480 DNA re-replication, Hoechst DNA content imaging, 48 h; Potency, µM (highest dose often 46.1 µM), without a hit: at the highest dose re-replication activation, actives largely listed as activators; actives 1.8% (n = 340,000); further: % of control where 0% means no effect; nearly all actives have a fitted effect of over 55% in size
#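 250 cells/well; 23 nL cpd via pin tool; 48 hr, 37 C, 5% CO2; Hoechst 40 min; imager read of total nuclear intensity, ex 405/em 500-530 nm.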
# MCF10A rereplic: inducers of DNA re-replication in MCF 10A breast cells; AID 624296; actives 2.9% (n = 350,000); MCF 10A DNA re-replication, Hoechst nuclear intensity, 48 h; Potency, µM (series often up to 46.1 µM), without a hit: at the highest dose activity, positive = re-replication, actives largely listed as activators; further: % of control where 0% means no effect; nearly all actives have a fitted effect of over 50% in size
# KB-3-1 tox: KB-3-1 parental cell cytotoxicity; KB-3-1 viability, CellTiter-Glo ATP luminescence, 72 h; Potency, µM (doses to about 46.1 µM), most hits filed as cytotoxic; actives 1.4% (n = 400,000); AID 1347075; further: on the % scale 0 is the no-effect control and ±100 the full control effect; nearly all actives have a fitted effect of over 60% in size
#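 Using CellTiter-Glo luminescence, growth of non-resistant KB-3-1 adenocarcinoma cells is assessed 72 h after pin-tool compound addition at 37 °C. Normalized responses across the concentration series yield fitted curves.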
# Gal4-VP16 FLuc: Gal4-VP16 reporter inhibition counter-screen; AID 2546; Potency, µM (highest dose often 53.6 µM), inactives show at the highest dose activity, negative = inhibition, actives largely listed as inhibitors; Drosophila S2 Gal4-VP16 UAS-luciferase, luminescence, 20 h; actives 3.5% (n = 310,000);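 further: Gal4-VP16 expression switched on by copper sulfate through the metallothionein promoter; on the % scale 0 is the no-effect control and ±100 the full control effect; nearly all actives have a fitted effect of over 50% in size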
# * hit, by the source's call; i = inactive; u = inconclusive; x = no result given; [ ] = another dose, or the depositor's remark. The call rests on the fitted dose curve; in most records, active means well fitted curve in the direction sought with a large enough effect; inconclusive means small, poorly fitted or top-dose-only effect, or another doubt; inactive means no such curve, though single readings can be large; an effect the other way counts as inactive or inconclusive. Potency means the concentration at half of the fitted maximal effect.
SMILES,RORg inh,KB-V1 cytotox,SW480 rereplic,MCF10A rereplic,KB-3-1 tox,Gal4-VP16 FLuc
O=C(Nc1nc2c(Cl)cccc2s1)c1ccc([N+](=O)[O-])o1,23%[1.91 µM],i,-5%[9.22 µM],u,u,u
O=C(c1ccc(Cl)cc1)C(CN1CCCCC1)c1ccccc1 (centres undefined),u,21µM*,u,u,23µM*,u
Cc1ccc(NC(=O)c2oc3ccc(S(=O)(=O)N4CCCCCC4)cc3c2C)c(C)c1,x,i,x,x,i,x
COc1ccc(Cl)cc1NC(=O)CN(C)CC(=O)Nc1ccccc1-c1ccccc1,-3%,9.2µM*,8%,u,i,2%
CCC(=O)N(Cc1ccc(C)cc1)Cc1cc2cc3c(cc2[nH]c1=O)OCO3,16%,12µM*,-6%,-5%,i,1%
O=C1NC[C@@H](CCCCN2C[C@H](Cc3ccccc3)N(CCc3ccc(O)cc3)C(=O)C2=O)N(Cc2ccccc2)C1=O,x,i,x,x,i,x
CCCCCCCC/C=C\CCCCCCCC(=O)N(CCO)CCO,-1%,x,x,x,x,3%
N#CC1=C(N)SC(N)=C(C#N)C1c1cccc(Oc2ccccc2)c1,u,i,8%,u,i,u
Cc1cc(N/N=C/c2cccc(Cl)c2)nc(NCc2ccccc2)n1,u,u,5%,u,u,u
Cc1c(Cl)c([N+](=O)[O-])nn1CCCC(=O)Nc1c(Cl)cccc1Cl,-8%,7.3µM*,-7%,13%,i,-8%
S=C1NCN(Cc2cccnc2)CN1,12%,i,-9%,-5%,i,-4%
O=C(ONC1=NCCCCC1)c1cccc([N+](=O)[O-])c1,7.1µM*,i,1%,-1%,u,-27%
COCCn1c(C)cc(O)c(C(c2ccccc2F)N2CCN(c3ccccc3)CC2)c1=O (centres undefined),x,u,x,x,i,x
Cc1ccc(/C=N/Nc2cccc3cccnc23)c(O)c1,10µM*,i,u,u,i,u
O=C(Cc1ccc(F)cc1)OCC(=O)c1cc2ccccc2o1,7%,i,-3%[9.22 µM],-5%,i,-5%
Cc1nc(-c2ccccc2)cc(-c2ccccc2)n1,x,i,-18%,7%,i,x
COc1ccc(/C=N/OCC(=O)N=Nc2c(O)[nH]c3ccc(Br)cc23)cc1OC,-23%,i,-5%,u,i,u
Cc1ccc(CNC(=O)C2(NC(=O)Nc3ccc(C)cc3)CCCCC2)cc1,23%,u,16µM*,-3%,i,-2%
COCCOC(=O)C1=C(C)NC(C)=C(C(=O)OC/C=C/c2ccccc2)C1c1cccc([N+](=O)[O-])c1 (centres undefined),u,x,30µM*,-2%,x,u
CCOc1ccc(CCNC(=O)c2cc3c(-c4ccccc4F)nn(C)c3s2)cc1OCC,x,i,x,x,u,x
Cc1nc(C(=O)NNC(=O)c2ccc(Cl)cc2)c(C(F)(F)F)o1,11µM*,u,u,-25%,i,u
CC1=C(C(=O)OCc2ccc3c(c2)OCO3)C(c2ccc(F)cc2)NC(=O)N1 (centres undefined),15%,8.2µM*,-1%,2%,15µM*,-7%
COc1ccc(-c2cc(=O)n(-c3nc4ccccc4[nH]3)[nH]2)cc1,8%,i,u,18µM*,21µM*,5%
Cc1ccc(Cl)cc1NC(=O)Cn1c(SCC(=O)NCc2ccccc2)nc2ccccc21,x,i,x,x,i,x
O=C(Nc1nc(N2C(=O)c3ccccc3C2=O)n(-c2ccccc2)n1)c1ccc(F)cc1,10µM*,i,-9%,-1%,i,u
SMILES,RORg inh,KB-V1 cytotox,SW480 rereplic,MCF10A rereplic,KB-3-1 tox,Gal4-VP16 FLuc
CCCCC(=O)N1CCCC(c2nc(-c3cccc(OC)c3)no2)C1 (centres undefined),1%,i,-3%,-2%,i,-6%
Cc1c(Cl)cccc1NC(=S)NCc1ccc(F)cc1,2.2µM*,u,-6%,4%,i,5µM*
Cc1ccc(CNc2ccc3c(c2)ncn3C(C)(C)C)cc1,1.4µM*,u,4%,15%,i,u
CC(=O)Nc1nnc(-c2c(-c3c(Cl)cccc3Cl)noc2C)o1,10µM*,u,-130%,3%,i,u
COc1cc(C(=O)N/N=C/c2ccc3c(c2)c2ccccc2n3C)ccc1O,18%,u,u,13µM*,u,9%
CCCn1c2c(c(O)c(C(=O)Nc3nccs3)c1=O)CCCC2,-9%,i,5%,u,i,-1%
Cc1ccc(S(=O)(=O)c2nnn3c2nc(NC(C)c2ccccc2)c2sccc23)cc1 (centres undefined),x,i,x,x,i,x
CN(C)c1ccc(/C=C2\c3ccccc3-c3ccc(N(C)C)cc32)cc1,x,i,x,x,i,x
CC[C@@H](C)[C@H]1O[C@]2(CC[C@@H]1C)C[C@@H]1C[C@H](C/C=C(/C)[C@H](O[C@@H]3C[C@H](OC)[C@H](O[C@@H]4C[C@H](OC)[C@@H](O)[C@H](C)O4)[C@H](C)O3)[C@@H](C)/C=C\C=C3CO[C@@H]4[C@H](O)C(C)=C[C@@H](C(=O)O1)[C@]34O)O2 (tested in a mixture with another compound),7%,x,x,x,x,6%
CCc1ccc(NC(=O)CN2C(=O)CC(c3ccccc3)Sc3ccccc32)cc1 (centres undefined),x,i,x,x,i,x
Cc1ccc(N2C(=O)C3C4C=CC(CNC(=S)N5CCN(c6ccccc6)CC5)(O4)C3C2=O)cc1 (centres undefined),10µM*,i,81%,u,i,u
Nc1ccc(C(Cc2ccnc3ccccc23)Cc2ccnc3ccccc23)cc1,x,i,x,x,u,x
CC(C)CNC(=S)NC(=O)c1ccc([N+](=O)[O-])cc1,4.5µM*,i,1%,18%,i,14µM*
O=C(NCc1ccc(Cl)cc1)C1CCN(c2nn3cc(-c4ccc(F)cc4)nc3s2)CC1,x,i,x,x,i,x
Cc1cccc(C)c1NC1=NC(=S)N(c2ccccc2)C12CCOC(C)(C)C2 (centres undefined),4µM*,i,4%,23%,i,u
c1cc2c3c(c1)CCC[N+]3(C1CCCCC1)CCC2,x,i,x,x,u,x
Fc1ccc(C(NCCc2ccc(Cl)cc2)c2nnc(-c3ccccc3Cl)o2)cc1 (centres undefined),x,u,x,x,i,x
COc1cc([N+](=O)[O-])cc(/C=N/NC(=O)c2ccc(NC(=O)c3ccc(C)cc3)cc2)c1O,u,i,u,18%,5.2µM*,-8%[10 µM]
CCOc1ccc(NC(=O)NCCN2CCN(c3cc(Cl)ccc3C)CC2)cc1,x,i,x,x,i,x
COCCNC(=O)CSc1nc2ccc(N3CCOCC3)cc2c(=O)n1Cc1ccc(OC)cc1,10µM*,i,u,u,i,14µM*
C[C@H]1O[C@@H](O[C@H]2[C@@H](O)C[C@H](O[C@H]3[C@@H](O)C[C@H](O[C@H]4CC[C@@]5(C)[C@H](CC[C@@H]6[C@@H]5C[C@@H](O)[C@]5(C)[C@@H](C7=CC(=O)OC7)CC[C@]65O)C4)O[C@@H]3C)O[C@@H]2C)C[C@H](O)[C@@H]1O,1.6µM*,0.41µM*,0.41µM*,u,0.18µM*,-8%
COc1ccc(C(=O)C(CN2CCOCC2)c2ccccc2)cc1F (centres undefined),11µM*,u,u,12µM*,u,11µM*
COc1cc(SC)ccc1C(=O)Nc1ccc(C)cc1,u,u,6%,2%,u,20µM*

# Assay outcomes from PubChem.
